Bioassay records as filed in PubChem BioAssay.
RE007 growth inh: less growth of the S. pombe RE007 Vpr strain; 360,000 tested, 0.21% active; Potency, µM (top dose mostly 92.2 µM), for the others: at the highest dose activity change, negative = less growth, hits mostly inhibitors; S. pombe RE007 Vpr strain, BacTiter-Glo ATP luminescence, 24 h; AID 651644; active = well fitted falling curve with a large enough effect; note: potency is the fitted concentration of half-maximal effect; % is set by controls: 0 for no effect and ±100 for the full control effect; nearly all actives have a fitted effect of over 50% in size
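Fission yeast strain RE007, carrying one chromosomally integrated HIV-1 vpr copy, was seeded at OD 0.01 in PMG+AL medium with 23 nL pinned compound. After 24 h at 30 °C and 99% humidity, viability was read by BacTiter-Glo luminescence.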
FBPA Giardia inh: Giardia lamblia aldolase inhibition; A8B2U2; purified Giardia FBPA; Potency, µM (highest dose often 59.6 µM), for inactives: at the top dose activity, negative = inhibition, hits mostly inhibitors; 290,000 tested, 0.71% active; note: potency is the fitted concentration of half-maximal effect; % is set by controls: 0 for no effect and ±100 for the full control effect; nearly all actives have a fitted effect of over 55% in size
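Giardia FBPA (40 nM reagent) was preincubated 10 min at RT with compound (up to 57.5 uM final), then substrate plus GAPDH/TPI/NAD/arsenate coupling system with diaphorase/resazurin was added; resorufin fluorescence (525/598 nm) was read after 20 min.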
Cycloheximide cs: affects cycloheximide protein synthesis inhibition readout, counter-screen | max response, % | AID 2314 | 300,000 tested, 12% active | cell reporter, cycloheximide protein synthesis inhibition counterscreen; in the data active = max response mostly above about 13%, no sharp cut-off; inactive = mostly below about 14%; note: read at 38.3 µM for the half of the compounds with a filed dose; 0% is about no effect
Tb PYK inh: blocks Trypanosoma brucei pyruvate kinase; Q57TT1; TbPYK enzyme, Kinase-Glo Plus ATP luminescence, 45 min; Potency, µM (highest dose often 76.8 µM), inactives show at the top dose activity, negative = inhibition, hits mostly inhibitors; 410,000 tested, 0.12% active; AID 624173; note: potency is the fitted concentration of half-maximal effect; % is set by controls: 0 for no effect and ±100 for the full control effect; nearly all actives have a fitted effect of over 50% in size
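Enzyme and substrate buffer are dispensed first and compound is pin-transferred. ADP at 130 uM final then starts the reaction, which runs 45 min at room temperature. Detection reagent is added for 10 min before luminescence is imaged.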
Shiga toxin inh: Shiga toxin inhibition; Vero cells, Shiga toxin protein synthesis inhibition reporter; AID 2315; inhibition, % at 38.7 µM; 290,000 tested, 9.2% active; in the data active = inhibition mostly above about 28%, no sharp cut-off; inactive = mostly below about 43%; note: 0% is about no effect
LmPK inhibitor: LmPK (Leishmania mexicana) enzyme inhibition; Q27686; purified LmPK, Kinase-Glo ATP luminescence, 1 h; Potency, µM (titrated, usually from 57.5 µM), inactives show top-dose activity change, negative = inhibition, hits mostly inhibitors; 290,000 tested, 0.37% active; AID 1721; note: potency is the fitted concentration of half-maximal effect; % is set by controls: 0 for no effect and ±100 for the full control effect
Target sequence (Q27686 whole entry, looked up): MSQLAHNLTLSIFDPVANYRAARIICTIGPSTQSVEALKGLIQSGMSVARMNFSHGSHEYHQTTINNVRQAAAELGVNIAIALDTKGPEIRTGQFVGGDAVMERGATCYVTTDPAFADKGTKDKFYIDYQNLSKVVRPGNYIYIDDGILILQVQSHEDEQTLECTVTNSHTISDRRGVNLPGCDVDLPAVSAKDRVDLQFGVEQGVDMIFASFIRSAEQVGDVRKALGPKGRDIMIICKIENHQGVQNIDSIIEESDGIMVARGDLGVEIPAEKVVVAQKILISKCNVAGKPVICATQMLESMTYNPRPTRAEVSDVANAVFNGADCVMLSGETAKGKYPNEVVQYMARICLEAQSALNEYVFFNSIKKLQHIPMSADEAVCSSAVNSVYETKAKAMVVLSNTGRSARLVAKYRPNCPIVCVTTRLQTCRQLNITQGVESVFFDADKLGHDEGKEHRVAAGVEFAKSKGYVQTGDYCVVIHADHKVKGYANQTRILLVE
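Purified LmPK (0.1 nM) converted ADP (0.1 mM) to ATP with PEP (0.5 mM) in imidazole buffer pH 7.2 with KCl and MgCl2, 1 h at room temperature. ATP was read by Kinase-Glo luminescence; data normalized to uninhibited and no-enzyme controls.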
An asterisk follows results filed as active; ? = inconclusive; . = no result shown; + = active, no number; [ ] = another dose, or the depositor's remark. Only a selection was taken, and hits are over-represented in it overall. Unless noted, calls come from the whole dose curve; as a rule, active = well fitted curve in the direction sought with a large enough effect; inconclusive = small, poorly fitted or top-dose-only effect, or another doubt; inactive = no such curve, though single readings can be large; an effect the other way counts as inactive or inconclusive.

SMILES	RE007 growth inh	FBPA Giardia inh	Cycloheximide cs	Tb PYK inh	Shiga toxin inh	LmPK inhibitor
Fc1cccc(/C=N/Nc2nc3ccccc3[nH]2)c1	-16%	-4%	40*	-23%	84*	-8%
COc1ccc(/C=N\NC(=O)c2ccccc2)cc1COc1ccc(F)cc1	-7%	13%	27*	-1%	198	6%
CC(C)(O)[C@H]1Cc2cc3ccc(=O)oc3cc2O1	-6%	9%	39*	-12%	82*	0%
COc1cccc(/C=C2\Oc3cc(OCC(=O)N4CCCC4)ccc3C2=O)c1OC	0%	.	15*	-4%	-4	-2%
CCCCc1nc2cc(C(=O)N3CCN(c4nc(C)cnc4C)CC3)ccc2o1	-1%	.	47*	-4%	70*	-9%
Cc1cccc(-n2ncc3c(NCCCN4CCCC4=O)ncnc32)c1	-1%	-5%	58*	2%	77*	10%
C/C(=N\Nc1ccc([N+](=O)[O-])cc1)c1cccc(N)c1	3%	?	39*	-7%	123*	3%
O=C(Nc1ccc(NS(=O)(=O)c2ccccc2)cc1)c1ccc(Cl)cc1	1%	-5%	4	7%	-1	5%
[O-]/[N+](=C/c1ccco1)c1ccccc1	-9%	15%	23*	0%	40	3%
CC(C)(CO)C(O)C(=O)NCCCC(=O)O (centres undefined)	.	.	.	3%	.	.
COc1ccc(N/C=C/C(=O)c2ccccc2)cc1	3%	4%	9	?	.	7%
CCCCn1cc(S(=O)(=O)c2cccc(C)c2)c(=O)c2cc(F)c(N3CCOCC3)cc21	.	.	.	4%	.	.
COc1cc(OC)c(NC(=O)C(Cc2ccccc2)NS(=O)(=O)c2cccc3nsnc23)cc1Cl (centres undefined)	.	.	.	4%	.	.
O=C(Nc1cccc(NC(=O)c2ccco2)c1)c1ccc2c(c1)OCO2	-10%	-4%	10	-6%	22	-12%
COc1ccc2[nH]c3c(=O)n(CCCCC(=O)NCCN4CCCC4)c(=S)[nH]c3c2c1	-5%	-14%	-5	6.3µM*	-7	7.1µM*
CSc1ccc(CCNC(=O)c2ccc(CS(=O)(=O)c3ccc(Br)cc3)o2)cc1	.	.	.	0%	.	.
CS(=O)(=O)c1ccc2nc(NC(=O)CN3C(=O)C4CC=CCC4C3=O)sc2c1 (centres undefined)	-8%	11%	12	-1%	8	12%
O=C(CCN1CCN(c2ccccc2)CC1)c1ccc(Br)cc1	?	6%	1	1%	-18	1%
Cc1ccc(SCCSc2nc(C)cc(=O)[nH]2)cc1	20%	?	40*	-3%	.	3%
Nc1nc2ccc([N+](=O)[O-])cc2[nH]1	.	3%	-3	3%	15	-8%
Cc1ccc(NC(=O)c2cc3ccccc3oc2=N)cc1	20%	-1%	77*	-8%	147*	-5%
COc1ccc(NC(=O)C2CCC(CNS(=O)(=O)c3ccc(Br)s3)CC2)cc1OC (centres undefined)	.	.	.	2%	.	.
COC(=O)c1ccc2c(c1)c(I)c(-c1ccc(OC)cc1)n2C	.	-1%	37*	.	+	.
Cc1ccc(C(=O)/C=C/Nc2ccccc2C(N)=O)o1	-4%	-12%	54*	-6%	83*	-27%
CCNc1ncc2nc(CCc3ccccc3)c(=O)n(Cc3ccc(F)cc3)c2n1	.	7%	.	.	.	.
SMILES	RE007 growth inh	FBPA Giardia inh	Cycloheximide cs	Tb PYK inh	Shiga toxin inh	LmPK inhibitor
C[N+]1(C)[C@@H]2CC(OC(=O)C(O)(c3cccs3)c3cccs3)C[C@H]1[C@@H]1O[C@@H]12 (some centres undefined)	.	.	.	4%	.	.
CC(C)C(=O)Nc1cccc(NC(=O)c2cc3ccccc3o2)c1	1%	-16%	54*	0%	42*	-15%
COc1ccc(NS(=O)(=O)c2ccc(NS(=O)(=O)c3cccc(C(=O)O)c3)cc2)cc1	-7%	.	-7	1%	43	-1%
Oc1ccc(NCc2cccs2)cc1	-15%	-9%	24*	?	-2	-2%
COc1cc(/C=N/NC(=O)NC23CC4CC(CC(C4)C2)C3)ccc1O	20%	-5%	8	1%	37*	1%
O=C(c1ccncc1)N1CCC[C@@]2(CCN(c3ccccn3)C2)C1	.	0%	.	0%	.	.
O=C(CSc1cccc[n+]1[O-])Nc1cc(S(=O)(=O)N2CCOCC2)ccc1N1CCOCC1	-15%	0%	49*	2%	14	4%
Cc1ccc(C(=O)N2CCN(c3cccc(Cl)c3)CC2)cc1-n1c(C)nc2cccnc21	.	.	.	1%[15.4 µM]	.	.
S=c1nc(-c2ccc(Cl)cc2)[nH][nH]1	21%	4%	1	?	31	-2%
O=[N+]([O-])c1cc(S(=O)(=O)N2CCCCC2)ccc1NCCCN1CCOCC1	7%	0%	43	-12%	42*	0%
COc1ccccc1NC(=O)CN1CCCCC1	3%	9%	-5	3%	-20	-10%
CCN=C1S/C(=C\c2ccc(-c3cccc(C(=O)O)c3)o2)C(=O)N1CC	-1%	7%	83*	-3%	+	1%
COCC(=O)N1CCc2ccc(NC(=O)c3ccc(C(F)(F)F)cc3)cc2C1	-7%	.	.	-1%	.	.
CCOc1ccc(NC(=O)C2(c3cccs3)CCOCC2)cc1	.	.	.	-1%	.	.
COc1ccc(CNC(=O)c2cnc3ccc(C)cn3c2=O)cc1	.	.	.	-6%	.	.
CSc1ncccc1C(=O)OCC(=O)Nc1ccc2c(c1)OCO2	-10%	-6%	12	1%	35*	6%
CCc1c2c(nc3ccc4c(c13)OCCO4)-c1nc3ccccc3c(=O)n1C2	.	-6%	-8	.	-1	.
CCC(=O)N1CCc2cc(S(=O)(=O)NC(Cc3ccccc3)C(=O)NCc3cccc(OC)c3)ccc21 (centres undefined)	.	.	.	-1%	.	.
